46 compounds from ChEMBL document CHEMBL3988442, “University of Dundee, Small-Polar-MMV Screening Library” (2021) can be followed below.

“And” between values parts separate entries of the source, which are not always exact repeats. Equal values may be shown once. Out of some 34,000 compounds screened, about 290 (0.85%) showed an effect of 50% or more. This is one part of a sample in which strong results are shown more often than they occur.

This test relates to Plasmodium falciparum. In words: Plasmodium falciparum sporozoite viability assay. Type of test: functional, organism-based. More on the design: scale not given: in the data most compounds retested in dose-response had high values.

Turning to `CC/N=c1\nc(NCC)nc2n1C(O)(Nc1ccc(C)cc1C)CS2` (stereo unspecified), under “10 mM as filed; unlikely as a test dose”, the “Percent Effect” value is 76.89% and 79.52%.

Regarding `CN(C)c1nc2c(c(=O)[nH]1)Cc1ccccc1OC2`, the “Percent Effect” value (10 mM as filed; unlikely as a test dose) is 9.66% and 16.82%.

In the case of `CN(Cc1nccn1C)c1ccc(-c2nccn2C)nn1`, under “10 mM as filed; unlikely as a test dose”, the “Percent Effect” value was -4.7% and -1.79%.

Regarding `Cc1ccc(CNC(=O)NC(C)Cn2cccn2)cn1` (stereo unspecified), the “Percent Effect” value amounted to 11.6%.

As for `CSc1ccc(CNC2CCCc3c2cnn3C)cc1.Cl` (stereo unspecified), the “Percent Effect” value stood at 2.328%.

As to `CNC(=O)CN1CCC(c2cc(OC)cc(OC)c2)C1` (stereo unspecified), the “Percent Effect” value is -3.657%.

As for `CCC(=O)N1CCC2(CC1)CNC(=O)c1cc(C)ccc1O2`, the “Percent Effect” value is recorded as 7.401%.

For `CN(C)C(=O)CS(=O)(=O)Cc1cc(Cl)c2c(c1)OCCO2`, the “Percent Effect” value is given as 4.247%.

For `CC(C)Oc1ccc(CNC(=O)NCC(C)(C)C(N)=O)cc1F`, the “Percent Effect” value was -18.14%.

As for `O=C(COCc1ccccc1Cl)N1CCN(c2ncccn2)CC1`, the “Percent Effect” value is listed as 3.259%.

As for `CC(NC(=O)c1cc(N2CCNC2=O)ccc1F)c1ccc(F)cc1` (stereo unspecified), under “10 mM as filed; unlikely as a test dose”, the “Percent Effect” value was -9.982% and -2.184%.

In the case of `CCN1CCC(CNC(=O)Nc2cc(C)on2)C1` (stereo unspecified), the “Percent Effect” value is 13.21%.

As to `Cc1sc2c(C3CCNCC3)nc(Nc3cccc(F)c3)n2c1C.Cl`, the “Percent Effect” value (10 mM as filed; unlikely as a test dose) was 63.64% and 42.54% and 49.37%.

In the case of `Cc1cc(C)n(CC2CCCN2C(=O)CCc2ccncc2)n1` (stereo unspecified), the “Percent Effect” value is listed as 1.423%.

Take `CC[C@@H](C)[C@@H](N)C(=O)Nc1cccc(-c2cnc(N(C)CCO)nc2)c1`: the “Percent Effect” value was found to be 4.657%.

On to `COc1ccc2c(c1)[C@@H](CCNC(C)=O)CC(C)(C)O2`, for which the “Percent Effect” value was 3.641%.

On to `CC1=N[C@@]2(CC[C@@H]3CN(Cc4ccccc4)C[C@@H]32)C(=O)N1CC1CC1.O=C(O)C(F)(F)F`, for which the “Percent Effect” value is 2.527%.

Regarding `Cn1cc(CN2CCC3(CC2)CC(Nc2nccs2)CO3)cn1.O=C(O)C(F)(F)F` (stereo unspecified), the “Percent Effect” value is on record as 18.81%.

In the case of `Cc1c[nH]nc1C1CCN(C(=O)C2CCOCC2)C1` (stereo unspecified), the “Percent Effect” value was -9.491%.

On to `O=C(O)C(F)(F)F.O=C(O)C(F)(F)F.c1cncc(C2COC3(CCN(Cc4cccs4)CC3)C2)c1` (stereo unspecified), for which the “Percent Effect” value is -1.667%.

Take `CN[C@@H]1CCC[C@@H](Oc2ccccc2Oc2ccc(C)cc2)[C@@H]1O`: the “Percent Effect” value was 14.14%.

Regarding `Cc1cn2c(n1)CCC(NC(=O)c1cc[nH]n1)C2` (stereo unspecified), the “Percent Effect” value is on record as 2.695%.

On to `CCCN(C(=O)c1cnccn1)c1nc2c(s1)CCc1c-2cnn1C`, for which the “Percent Effect” value is given as 1.308%.

Take `Cc1nc(COc2ccc(N(C)S(C)(=O)=O)cc2)sc1C`: the “Percent Effect” value (10 mM as filed; unlikely as a test dose) was 53.33% and 78.78% and 74.56%.

As for `Cc1ccc(Nc2nccc(C3CCN(C(=O)CN)C3)n2)nc1.Cl` (stereo unspecified), the “Percent Effect” value (10 mM as filed; unlikely as a test dose) was 81.99% and 45.72% and 74.53%.

For `COc1cccc(CN2CCCCCC2c2cccc(C)c2)c1O` (stereo unspecified), the “Percent Effect” value (10 mM as filed; unlikely as a test dose) is 44.13% and 43.49% and 59.81%.

`CC(=O)N1CCC(c2cc(C(F)(F)F)nc3nccn23)CC1`: the “Percent Effect” value was 1.841%.

As to `COc1c(C2CCCN2CC(=O)Nc2nc(C)cs2)c(C)nn1C` (stereo unspecified), the “Percent Effect” value was -5.597%.

As to `COc1c(CNCc2ccc3c(c2)OCO3)c(C(C)C)nn1C`, the “Percent Effect” value was 7.092%.

For the compound `CC(NCc1ccccc1Cl)c1ccc2[nH]c(=O)[nH]c2c1` (stereo unspecified), the “Percent Effect” value is 4.238%.

As to `Cc1cnn(CC2CCCN2Cc2nc(N)c3ccccc3n2)c1` (stereo unspecified), the “Percent Effect” value (10 mM as filed; unlikely as a test dose) is 22.63% and 18.94% and 34.15%.

Consider `CC(C)c1n[nH]c(C(=O)NC(C)c2ccncc2)c1Br` (stereo unspecified), for which the “Percent Effect” value (10 mM as filed; unlikely as a test dose) was 40.84% and 49.25% and 43.96%.

`FC(F)(F)Oc1ccc(-c2noc([C@@H]3Cc4nc[nH]c4CN3)n2)cc1`: where the note is “10 mM as filed; unlikely as a test dose”, the “Percent Effect” value is 93.02% and 93.75%.

For `Cn1nccc1CNC(=O)CCn1nc(C(F)(F)F)c(Cl)c1C1CC1`, the “Percent Effect” value is on record as 10.43%.

Turning to `O=C1CCCN1CCCC(=O)N1CCCC(c2ccn[nH]2)C1` (stereo unspecified), the “Percent Effect” value was 5.64%.

Turning to `CCOc1cc([C@H]2N[C@@H](c3nc(C)cs3)Cc3ccsc32)ccc1OC`, the “Percent Effect” value is reported as 5.89%.

For the compound `Cn1nc(CNC(=O)c2ccc(OC(F)(F)F)cc2)c2c1CCOC2`, the “Percent Effect” value is reported as -1.164%.

As for `CCN(CC)CCCNc1nc(C)nc2c1CCN(C)C2.O=C(O)CC(O)(CC(=O)O)C(=O)O`, the “Percent Effect” value is on record as 7.039%.

`CC(C)C(=O)N1CCN(Cc2csc(-c3ccccn3)n2)CC1`: the “Percent Effect” value (10 mM as filed; unlikely as a test dose) is 63.59% and 62.99% and 41.75%.

`CCN(CC)Cc1ccc(C(=O)N2CCCC2Cn2cccn2)o1` (stereo unspecified): the “Percent Effect” value is -5.987%.

On to `Cc1cnn(CCC(=O)NS(=O)(=O)N2CCc3ccccc32)c1`, for which the “Percent Effect” value (10 mM as filed; unlikely as a test dose) is -13.26% and -21.53% and -23.4%.

Turning to `c1ccc(Oc2ccc(CNCC3CNc4ccnn4C3)cn2)cc1` (stereo unspecified), the “Percent Effect” value was -2.407%.

On to `CCc1n[nH]c(C2CN(C(=O)c3ccnc(C)n3)CCO2)n1` (stereo unspecified), for which the “Percent Effect” value is on record as -2.148%.

On to `CC(C)C(=O)N1CCCC(c2cncc(Oc3cccnc3)n2)C1` (stereo unspecified), for which the “Percent Effect” value worked out at -4.997%.

`Cc1cccc(Nc2nccnc2C2CCCN(CC(=O)N(C)C)C2)n1` (stereo unspecified): the “Percent Effect” value is recorded as 4.997%.

Consider `CC(=O)Nc1cc(CCC2CCN(C(=O)c3ccccn3)CC2)ccn1`, for which, where the note is “10 mM as filed; unlikely as a test dose”, the “Percent Effect” value is 2.531% and -14.73% and -5.68%.
